Assay outcomes deposited in PubChem BioAssay by National Center for Advancing Translational Sciences (NCATS).
Tau ThT inhib: inhibitors of human tau fibril formation, thioflavin T binding. P10636. recombinant tau K18 P301L, heparin-induced fibrillization, ThT fluorescence. Potency, µM (highest dose often 57.4 µM), for the others: at the highest dose activity, negative = inhibition, most hits filed as inhibitors. actives 2.1% (n = 270,000); note: potency is the fitted concentration of half-maximal effect; nearly all actives have a fitted effect of over 55% in size
Target sequence (P10636 561-689 P618L limits assumed): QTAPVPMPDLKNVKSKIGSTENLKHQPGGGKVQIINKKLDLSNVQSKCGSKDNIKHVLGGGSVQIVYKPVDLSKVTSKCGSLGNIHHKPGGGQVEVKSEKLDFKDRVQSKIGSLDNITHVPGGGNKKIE
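Tau K18 P301L fragment (15 uM unlabeled plus 0.24 uM Alexa 594-labeled) in 100 mM sodium acetate pH 7 with compound, fibrillization induced by 20 uM heparin for 6 hr at 37 C. Thioflavin T (30 uM) added, fluorescence read after 1 hr (ex 450, em 510 nm).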
KDM4E inh: inhibitors of human JMJD2E histone demethylase; B2RXH2; JMJD2E catalytic domain, FDH-coupled NADH fluorescence (FDH is formaldehyde dehydrogenase); Potency, µM (doses to about 57.1 µM), inactives show at the top dose activity change, negative = inhibition, hits mostly inhibitors; actives 1.6% (n = 230,000); active = well fitted inhibition curve with a large enough effect, not every such curve was filed as active; inconclusive = small, poorly fitted or top-dose-only effect, or another doubt; inactive = no such curve, though single readings can be large or run the other way;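 note: potency is the fitted concentration of half-maximal effect; 0% = wells with enzyme and -100% = buffer wells without enzyme; nearly all actives have a fitted effect of over 50% in size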
Target sequence (B2RXH2 1-337 limits assumed): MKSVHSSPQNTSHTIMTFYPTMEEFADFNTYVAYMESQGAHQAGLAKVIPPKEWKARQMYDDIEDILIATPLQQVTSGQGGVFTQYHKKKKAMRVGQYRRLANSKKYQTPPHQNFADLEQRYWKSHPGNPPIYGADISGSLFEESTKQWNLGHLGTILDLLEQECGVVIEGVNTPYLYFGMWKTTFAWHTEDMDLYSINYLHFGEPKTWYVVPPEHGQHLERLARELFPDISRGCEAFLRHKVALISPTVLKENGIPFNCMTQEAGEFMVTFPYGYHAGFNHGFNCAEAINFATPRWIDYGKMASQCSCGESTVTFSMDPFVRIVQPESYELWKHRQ
Coupling enz: coupling enzyme interference in Giardia aldolase counter-screen; actives 0.67% (n = 290,000); activity change, negative = inhibition, % at 58.2 µM, hits read low; AID 2472; coupling enzyme system counterscreen, AmpLite Red fluorescence; in the data active = activity change below about -30%
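Coupling enzymes only (glyceraldehyde-3-phosphate) + compound, at 57.5 uM final, 10 min RT; add substrate/coupling/AmpLite Red mix, 20 min RT; fluorescence ex 525/em 598 nm. Actives flag coupling-system interference.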
Tau fluor cs: counter-screen for tau fibril formation inhibitors. tau K18 P301L (four-repeat tau fragment) Alexa594 fluorescence, heparin fibrillization. AID 1463. Potency, µM (highest dose often 57.7 µM), for inactives: at the highest dose activity change, negative = decrease. actives 0.93% (n = 280,000); note: potency is the fitted concentration of half-maximal effect; nearly all actives have a fitted effect of over 55% in size
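Human K18 P301L tau (15 uM unlabeled plus 0.24 uM Alexa 594-labeled, final) in 100 mM sodium acetate pH 7 was mixed with compound and 20 uM heparin and incubated 6 hr at 37 C.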
Sfp inh: inhibitors of Bacillus subtilis Sfp phosphopantetheinyl transferase | Q9F4F7 | Biochemical Sfp PPTase activity, qHTS | Potency, µM, inactives show largest response in the series, negative = inhibition, actives largely listed as inhibitors | actives 3.5% (n = 310,000) | AID 1490;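 note: the enzyme is Sfp with the accession as filed and its product quenches rhodamine fluorescence; potency is the fitted concentration of half-maximal effect; 0% = enzyme reaction without inhibitor and -100% = no enzyme wells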
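Fluorescence-quenching assay with 15 nM Sfp, 5 uM rhodamine-CoA and 12.5 uM BHQ-2-labelled ybbR peptide in pH 7.6 Hepes/MgCl2 buffer. Enzyme was pre-incubated with compound for 15 min at room temperature. Rate was taken from the 30-min fluorescence change (525/598 nm).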
Tau fibril FP: blocks human tau fibril formation measured by polarization; K18 P301L tau heparin fibrillization, Alexa594 FP, 6 h; Potency, µM (top dose mostly 57.7 µM), inactives show top-dose activity, negative = inhibition, hits mostly inhibitors; actives 0.39% (n = 280,000); AID 1468; note: potency is the fitted concentration of half-maximal effect; nearly all actives have a fitted effect of over 55% in size
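Human tau K18 […] P301L fragment, 15 uM unlabeled plus 0.24 uM Alexa 594-labeled tau (final), with compound and 20 uM heparin in 100 mM sodium acetate pH 7; 6 hr at 37 C, then Alexa 594 FP read.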
The depositor's hits bear a star; u = inconclusive; x = no result shown; [ ] = dose if it differs, or a comment. A selection: hits, their analogues and other compounds. The true share with any hit is near 5.3%. Unless noted, calls come from the whole dose curve; as a rule, active = well fitted curve in the direction sought with a large enough effect; inconclusive = small, poorly fitted or top-dose-only effect, or another doubt; inactive = no such curve, though single readings can be large; an effect the other way counts as inactive or inconclusive. Unless noted, % is set by controls: 0 for no effect and ±100 for the full control effect.

SMILES	Tau ThT inhib	KDM4E inh	Coupling enz	Tau fluor cs	Sfp inh	Tau fibril FP
O=C(O)c1cc(N/N=C/C(Cl)=C/c2ccccc2)ccc1Cl	14µM*	-14%	0	-29%	-21%	-4%
COc1ccc(CC(=S)N2CCOCC2)cc1	u	-5%	1	-6%	16µM*	-11%
O=C1CCCc2[nH]c(=O)c(-c3nc(-c4cccc([N+](=O)[O-])c4)cs3)cc21	-13%	x	x	u	x	11%
Cc1ccccc1/C=N/n1c(-c2ccccn2)n[nH]c1=S	-11%	-14%	-6	-18%	35µM*	-11%
Cc1ccc(O)c(N=Cc2ccc(C)s2)c1	22µM*	u	-9	u	56µM*	u
CCOc1cc(C(=S)N2CCOCC2)ccc1OC(=O)c1cc(OC)c(OC)c(OC)c1	x	x	-1	x	13%	x
O=C1CCCC2=C1Sc1ccc(Cl)cc1N2	6.3µM*	-7%	-8	-15%	-10%	15%
COc1cccc(CNC(=O)C(=O)NCC(c2ccc3c(c2)OCO3)N2CCOCC2)c1 (centres undefined)	-3%	x	x	-9%	x	-7%
CC(C)OCCCNC(=O)c1sc(=S)n(C)c1N	-12%	-13%	0	-7%	50µM*	-6%
Oc1ccc2ccccc2c1C=NCc1cn2ccsc2n1	u	u	-35*	-26%	15%	-17%
O=C(Nc1nc2ccc(SC(F)F)cc2s1)c1ccc(NS(=O)(=O)c2ccc(F)c(F)c2)cc1	u	u	-1	u	-5%	13µM*
CN(c1ccc(C(=O)NCc2ccco2)cc1)S(C)(=O)=O	8%	5%	0	12%	14%	10%
Cc1ccc(CCNS(=O)(=O)c2c(C)nc3sc(C)c(C)n3c2=O)cc1	-6%	x	x	-11%	x	-6%
O=C(Nc1ccc2nc(-c3ccco3)c(-c3ccco3)nc2c1)N1CCCCCC1	7.1µM*	u	-37*	8.9µM*[quencher]	14µM*	14µM*
O=c1c(-c2cccs2)nc2cnc(N3CCOCC3)nc2n1Cc1cccs1	x	x	3	x	28%	x
COc1ccc(C(=O)Nc2nnc(S(=O)(=O)N(C)c3ccc(C)cc3)s2)cc1	-6%	x	x	-12%	x	-12%
COCc1cc(C)nc(OCC(=O)N/N=C/c2ccc(-c3cc([N+](=O)[O-])ccc3C)o2)c1C#N	-20%	u	6	u	-13%	1%
O=C(CN1CCN(Cc2ccc(F)cc2Cl)S1(=O)=O)Nc1ccc(F)cc1	16%	x	x	-11%	x	-3%
O=c1[nH]c2ccc(Br)cc2c(-c2ccccc2)c1CN1CCOCC1	22µM*	-20%	-1	-18%	-11%	u
COC(=O)c1ccc(OS(=O)(=O)c2ccc(NC(C)=O)cc2)cc1	0%	-3%	7	-11%	-3%	-10%
CC1=C(C#N)C(c2ccccc2)C2=C(N1)c1ccccc1C2=O (centres undefined)	13µM*	1%	1	25µM*[quencher]	9%	-12%
COc1ccccc1NS(=O)(=O)c1cc(NC(=S)Nc2cc(C)cc(C)c2)ccc1Cl	-7%	-4%	-4	32µM*[quencher]	-14%	u
O=C(Cc1cccs1)Nc1cccc(-c2nc3cc4ccccc4cc3[nH]2)c1	u	u	-8	14µM*[quencher]	29%	28µM*
Cc1ccc(Cl)cc1OCC(=O)NCCOC(=O)Nc1sc(=S)n(C)c1C	-14%	2%	2	-24%	-2%	u
N#C/C(=C/c1ccco1)c1nc2ccccc2s1	9%	4%	-6	2%	-23%	1%
SMILES	Tau ThT inhib	KDM4E inh	Coupling enz	Tau fluor cs	Sfp inh	Tau fibril FP
COCCN=c1scc(-c2cc(OC)c(OC)c(OC)c2)n1/N=C/c1c(C)[nH]c2ccccc12	u	u	-3	7.9µM*[quencher]	-3%	6%
COc1ccc(C(=O)C=CNNC(=O)c2ccc(Cl)cc2)cc1	x	x	0	x	17%	x
O=C1N=C(N2CCN(c3ccccc3)CC2)S/C1=C/c1ccco1	u	-1%	4	-19%	-6%	2%
COCCNC(=O)/C(C#N)=C/c1ccc(O)c([N+](=O)[O-])c1	u	-21%	-1	-1%	16%	-8%
Cc1nc2ccn(Cc3ccco3)c(=O)c2cc1C(=O)NCc1ccc(F)cc1	2%	x	x	-3%	x	-1%
CCOC(=O)N1CCc2c(sc(NCc3ccc(OC)c(Br)c3)c2C(=O)Nc2cc(OC)ccc2OC)C1	14µM*	x	x	u	x	-2%
CC(C)ON(C(C(=O)NO)C(C)C)S(=O)(=O)c1ccc(-c2ccccc2)cc1 (centres undefined)	x	x	2	x	-7%	x
Cc1ccc(-n2ncc3c(Nc4ccc(Oc5ccccc5)cc4)ncnc32)c(C)c1	u	x	x	u	x	-11%
O=C(N/N=C/c1ccccn1)c1ccncc1	x	x	0	x	20µM*	x
O=C(O)CCCCCN1C(=O)/C(=C\c2cn(-c3ccccc3)nc2-c2cccs2)SC1=S	14µM*	u	8	-16%	u	8%
Cc1ccc(OCC(=O)N/N=C/c2ccco2)cc1	-8%	-3%	-8	-3%	1%	11%
COc1cccc(-n2ccnc2SCC(=O)Nc2cccc3ccccc23)c1	-10%	x	x	-15%	x	7%
COc1ccc(C(=O)/C=C/C(=O)N(CC(=O)NC2CCCCC2)Cc2ccccc2)c(O)c1	u	-1%	1	-17%	1.8µM*	-10%
C[C@H](C(=O)O)c1ccc2cc(O)ccc2c1	x	x	0	x	4%	x
O=C(CSc1ncc(S(=O)(=O)c2ccc(Cl)cc2)c(=O)[nH]1)Nc1cccc(C(F)(F)F)c1	-6%	x	x	-13%	x	-2%
N#CC1CC(c2ccc([N+](=O)[O-])cc2)=NN1c1ccc([N+](=O)[O-])cc1 (centres undefined)	3.2µM*	3%	0	u	-2%	13%
CNc1nc(-c2ccc([N+](=O)[O-])cc2)cs1	13µM*	4%	4	-13%	-12%	11%
CC(/C=C\C=C\c1ccccc1)=N\NC(=O)c1cncc(Br)c1	10µM*	-22%	-1	-14%	-30%	3%
NS(=O)(=O)c1ccc(N=Nc2ccc(O)c3ncccc23)cc1	x	x	-4	x	-21%	x
